Data published in PubChem BioAssay (NCI).
Compounds without any hit were thinned out: in the full panel of roughly 79,000, 15% have a hit. Values without a mark were called inactive. Activity calls are given as the source filed them. Cut-off read from the data, not from the text of the source: active = growth inhibition above about 70%; inactive = the rest.

Legend:
[1] = NCI Yeast Anticancer Drug Screen. Data for the rad50 strain (AID 155);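 note: 0% = growth of vehicle-only cultures of the same strain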; conditions: S. cerevisiae rad50 strain growth inhibition, stronger effect = higher value
Outline: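 Readout: growth inhibition relative to vehicle-treated cultures. Compound exposure was carried out in a genetically defined yeast strain deficient in DNA damage repair.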

[2] = NCI Yeast Anticancer Drug Screen. Data for the mec2-1 strain (AID 157); conditions: S. cerevisiae mec2-1 strain, stronger effect = higher value
Outline: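 Vehicle-treated cultures served as reference for growth inhibition of compound-exposed mec2-1 yeast.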

[3] = NCI Yeast Anticancer Drug Screen. Data for the sgs1 mgt1 strain (AID 161);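 note: 0% = growth of cultures given vehicle only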; conditions: S. cerevisiae sgs1 mgt1 strain, stronger effect = higher value
Outline: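 Mutant yeast exposed to compound; growth scored against vehicle-only wells.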

[4] = NCI Yeast Anticancer Drug Screen. Data for the cln2 rad14 strain (AID 165);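 note: 0% = growth equal to vehicle treated cultures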; conditions: S. cerevisiae cln2 rad14 strain, stronger effect = higher value
Outline: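 Each compound was tested on cln2 rad14 yeast. Inhibition of growth was calculated against vehicle-exposed controls.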

[5] = NCI Yeast Anticancer Drug Screen. Data for the bub3 strain (AID 167); conditions: S. cerevisiae bub3 mutant strain, stronger effect = higher value
Outline: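 Readout: yeast growth inhibition, expressed relative to vehicle-only wells. The test organism is a mutant strain from a panel with lesions in DNA repair or checkpoint genes.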

[6] = NCI Yeast Anticancer Drug Screen. Data for the mlh1 rad18 strain (AID 175); conditions: S. cerevisiae mlh1 rad18 strain growth inhibition, stronger effect = higher value
Outline: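 Vehicle-treated cultures served as the reference for growth inhibition in a yeast strain carrying DNA damage repair alterations exposed to each compound.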

[7] = at 5.0 µM (retest, dose inferred, filed as 0.5)
[8] = at 50.0 µM (retest, dose inferred, filed as 5.0)

SMILES | growth inhibition [1, 7] | growth inhibition [1, 8] | growth inhibition ([1]; at 50.0 µM) | growth inhibition [2, 7] | growth inhibition [2, 8] | growth inhibition ([2]; at 50.0 µM) | growth inhibition [3, 7] | growth inhibition [3, 8] | growth inhibition ([3]; at 50.0 µM) | growth inhibition [4, 7] | growth inhibition [4, 8] | growth inhibition ([4]; at 50.0 µM) | growth inhibition [5, 7] | growth inhibition [5, 8] | growth inhibition ([5]; at 50.0 µM) | growth inhibition [6, 7] | growth inhibition [6, 8] | growth inhibition ([6]; at 50.0 µM)
OC(CC(O)(C(F)(F)Cl)C(F)(F)Cl)c1ccccc1 (configuration not stated) | 31% | 66% | 88.1% (active) | 10% | 62% | 90.7% (active) | 42% | 72% (active) | 92.1% (active) | 35% | 58% | 85.8% (active) | 37% | 69% | 88.6% (active) | 26% | 59% | 89.3% (active)
FC(F)(F)c1ccc(NC(=S)SCc2ccc(Cl)cc2)cc1 | 8% | 99% (active) | 99.3% (active) | 5% | 99% (active) | 99.7% (active) | 13% | 99% (active) | 99.5% (active) | -3% | 98% (active) | 99.4% (active) | 26% | 99% (active) | 99.5% (active) | 17% | 99% (active) | 99.5% (active)
COC(=O)C1(NC(=O)C(CC(=O)OCc2ccccc2)NC(=O)OCc2ccccc2)CCCCCC1 (configuration not stated) | 3% | 30% | 63% | -1% | 41% | 8.9% | -12% | 25% | 50.3% | -2% | 47% | 71.5% (active) | -22% | 66% | 56.8% | -3% | 64% | 59.1%
Cc1c2ccccc2c(C)c2c1cc(F)c1ccccc12 | 32% | 88% (active) | 96.1% (active) | 43% | 92% (active) | 97.3% (active) | 46% | 94% (active) | 96.4% (active) | 34% | 91% (active) | 94.5% (active) | 21% | 90% (active) | 94.8% (active) | 55% | 89% (active) | 93.8% (active)
O=C1c2ccccc2C(O)(c2ccccc2)N1c1ccc([N+](=O)[O-])cc1 (configuration not stated) | 7% | 99% (active) | 99% (active) | 10% | 100% (active) | 99.3% (active) | 0% | 99% (active) | 99.3% (active) | -3% | 99% (active) | 98.9% (active) | -2% | 99% (active) | 99% (active) | 5% | 99% (active) | 99.3% (active)
CCC(C)C(C(=O)NOC(=O)c1ccccc1)/C(N)=N/OC(=O)c1ccccc1 (configuration not stated) | 89% (active) | 99% (active) | 99.5% (active) | 83% (active) | 100% (active) | 98.3% (active) | 96% (active) | 99% (active) | 99.6% (active) | 87% (active) | 99% (active) | 99.5% (active) | 91% (active) | 99% (active) | 99.4% (active) | 97% (active) | 99% (active) | 98.9% (active)
Cc1cc(NS(=O)(=O)c2ccc(N)cc2)no1.[Ag] | 99% (active) | 99% (active) | 99.4% (active) | 100% (active) | 99% (active) | 99.7% (active) | 99% (active) | 100% (active) | 99.7% (active) | 99% (active) | 99% (active) | 99.5% (active) | 99% (active) | 99% (active) | 99.7% (active) | 99% (active) | 99% (active) | 99.5% (active)
CC(=O)C1=C(C)O/C(=C/c2ccc(Cl)cc2)C1=O | 27% | 94% (active) | 49.5% | 28% | 99% (active) | 32% | 34% | 99% (active) | 85.7% (active) | 34% | 90% (active) | 79% (active) | 31% | 99% (active) | 83.2% (active) | 34% | 98% (active) | 91.8% (active)
NC(=S)N/N=C\C12CC3CC(CC(C3)C1)C2 | 57% | 98% (active) | 97.4% (active) | 73% (active) | 97% (active) | 93.7% (active) | 70% (active) | 98% (active) | 92.8% (active) | 25% | 97% (active) | 71.5% (active) | 62% | 98% (active) | 95.6% (active) | 77% (active) | 99% (active) | 96.5% (active)
COC1CCC(/C(C#N)=C/c2ccco2)CC1 (configuration not stated) | 17% | 22% | 61.7% | -5% | 13% | 57.3% | -5% | 26% | 78.2% (active) | 22% | 29% | -0.15% | 38% | 58% | 79.6% (active) | 8% | 49% | 57.1%
CC(C)=CCc1c(O)cc(O)c2c1OC(c1ccc(O)cc1)C(O)C2=O (configuration not stated) | -9% | 98% (active) | 93.2% (active) | 1% | 99% (active) | 94% (active) | -4% | 99% (active) | 93.8% (active) | 20% | 99% (active) | 91.5% (active) | 5% | 99% (active) | 92% (active) | -2% | 99% (active) | 92.5% (active)
O=C(N/C(=C\c1ccccc1)C(=O)N1CCN(c2ccccc2)CC1)c1ccccc1 | -9% | 6% | 90.2% (active) | -4% | -2% | 93.2% (active) | -7% | 7% | 95.3% (active) | -12% | 0% | 87.8% (active) | -4% | 10% | 88.3% (active) | 0% | 6% | 91.7% (active)
Cn1cc(-c2c3c(cc4c2OCO4)OCO3)c2ccccc21 | 4% | 99% (active) | 99.2% (active) | -3% | 98% (active) | 99.2% (active) | 2% | 99% (active) | 99.3% (active) | -9% | 96% (active) | 98.8% (active) | -2% | 99% (active) | 99.2% (active) | -1% | 99% (active) | 99.3% (active)
CSc1ccc(C(=O)C(=O)c2ccc(SC)s2)s1 | 14% | 11% | 26.6% | -15% | -8% | 39.5% | 14% | 14% | 73.8% (active) | 0% | 37% | 76.7% (active) | -2% | 9% | 48.7% | 4% | 2% | -1.7%
NC1CCCCC1N.O=S(=O)([O-])CCCN1CCOCC1.O=S(=O)([O-])CCCN1CCOCC1.[Pt+4] | -12% | 89% (active) | 99% (active) | -6% | 73% (active) | 98.9% (active) | 0% | 87% (active) | 99% (active) | -14% | 58% | 99% (active) | 10% | 92% (active) | 98.6% (active) | 20% | 98% (active) | 99.2% (active)
C=CCNc1nc2c(s1)C(=O)c1ccccc1C2=O | 95% (active) | 98% (active) | 90.8% (active) | 99% (active) | 99% (active) | 93.3% (active) | 100% (active) | 99% (active) | 93.9% (active) | 76% (active) | 99% (active) | 91.8% (active) | 99% (active) | 99% (active) | 91.9% (active) | 98% (active) | 98% (active) | 88% (active)
C1CCC(CCCCc2nn[nH]n2)CC1 | 0% | 98% (active) | 99.1% (active) | -30% | 97% (active) | 99.3% (active) | -1% | 96% (active) | 99% (active) | 0% | 99% (active) | 98.3% (active) | -6% | 97% (active) | 99.3% (active) | -7% | 97% (active) | 99% (active)
COC1=CC(=O)[C@H]2CC(C)=CC[C@]2(C)C1=O | -3% | 2% | 9.35% | 1% | 0% | 6.55% | 2% | 0% | -4.75% | 1% | -2% | 84% (active) | -1% | 0% | 3.35% | -1% | 1% | 15.1%
Cc1ccccc1C1SCc2nc3ccccc3n21 (configuration not stated) | -9% | -7% | -17.1% | -3% | -4% | 8.3% | -5% | 1% | 14.7% | -13% | -20% | 75.3% (active) | -4% | -1% | -6.4% | -9% | -9% | -25.1%
